This experiment can be described thus: HepG2 cell cytotoxicity, dose response, cytotoxicity control, plate reader, dry powder samples (AID 1159569).

These results are taken from PubChem BioAssay AID1159569 (Broad Institute, 2015).

Measured potencies and affinities stand elsewhere. Records with an inconclusive call do not appear. Calls of active or inactive are those of the source. The rule behind the calls is not given here.

Take `C[C@H]1CN([C@@H](C)CO)C(=O)c2c(c3ccccc3n2C)-c2ccccc2CO[C@@H]1CN(C)C(=O)Nc1ccc(-c2ccccc2)cc1`: the outcome was inactive.
Next, `C[C@H](CO)N1C[C@H](C)[C@@H](CN(C)C(=O)Nc2cccc3ccccc23)Oc2ccc(NC(=O)Nc3ccc(C(F)(F)F)cc3)cc2C1=O`: “inactive”; `C[C@@H]1CN([C@@H](C)CO)C(=O)c2cccc(NC(=O)c3cnccn3)c2O[C@@H]1CN(C)Cc1ccc(-c2ccccc2)cc1`: “inactive”.
With `COc1ccc(C#Cc2ccc3c(c2)O[C@@H](CN(C)C(=O)Nc2cccc(OC)c2)[C@H](C)CN([C@H](C)CO)S3(=O)=O)cc1`, the outcome was inactive.
As for `CN1c2ccc(C#Cc3cccnc3)cc2[C@H]2[C@H](CCN2S(=O)(=O)c2ccc(F)cc2)[C@H]1CO`, the outcome was inactive.
For the molecule `COc1ccc(C#Cc2ccc3c(c2)[C@H]2[C@H](CCN2C(=O)C2CCCC2)[C@@H](CO)N3)cc1`, the outcome was inactive.
For `CCCC(=O)N1CC2(C1)CN(S(=O)(=O)c1ccc(C)cc1)[C@@H](CO)c1[nH]c3cc(OC)ccc3c12`, the molecule was called inactive.
As to `COc1ccc(C#Cc2ccc3c(c2)O[C@H](CN(C)C(=O)Nc2cccc(OC)c2)[C@H](C)CN([C@@H](C)CO)S3(=O)=O)cc1`, the call was inactive.
As for `COc1ccc(NC(=O)N(C)C[C@H]2Oc3c(NC(=O)Nc4ccccc4)cccc3C(=O)N([C@@H](C)CO)C[C@H]2C)cc1`, the outcome was inactive.
On to `O=C(c1ccccc1F)N1CC(=O)N2[C@H](CO)[C@H](c3ccc(-c4cccnc4)cc3)[C@H]2C1`, for which the call was inactive.
Consider `O=C(NC[C@@H]1CC[C@H]2[C@H](CN2Cc2cc(-c3ccccc3)on2)O1)c1ccc2c(c1)OCO2`, for which the molecule was called inactive.
